# In the library only some 19% were active in any assay of this set; here they are far more common.
# uPA generation: cell surface uPA generation inhibition | AID 540303 | cell surface uPA generation assay, qHTS | hit rate 0.31% among 330,000 | Potency, µM (doses to about 38.3 µM), inactives show at the top dose activity change, negative = inhibition, usual class: inhibitors; active = well fitted inhibition curve with a large enough effect; inconclusive = small, poorly fitted or top-dose-only effect; inactive = no such curve, though single readings can be large or run the other way; tested in mouse RAW 264.7 cells; note: potency is the fitted concentration of half-maximal effect; nearly all actives have a fitted effect of over 55% in size
# IL-1B inflam inh: inflammasome signaling inhibition, IL-1 beta readout; THP-1 LPS/ATP IL-1B secretion, AlphaLISA, 16 h; stronger effect = lower value; activity change, % at 57.5 µM; hit rate 4.7% among 360,000; AID 743279; in the data active = activity change below about -50%; inconclusive = mostly about -30% to -49%
#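 Secreted IL-1B measured by AlphaLISA bead assay after 16 h compound exposure of THP-1 cells; compounds (final up to 57.5 uM) added 1 h before LPS (250 ng/mL) and ATP (1.25 mM) stimulation; lower signal means less secretion.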
# HT1080 IDH1KD tx: HT-1080 IDH1 knockdown cell toxicity (counter line). HT-1080 IDH1 knockdown viability, ATP luminescence, 48 h. hit rate 2% among 360,000. Potency, µM (top dose mostly 46.1 µM), for the others: at the highest dose activity, negative = toxicity, actives largely listed as cytotoxic;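 note: potency is the fitted concentration of half-maximal effect; 0% = DMSO wells and -100% = cell-free medium wells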
#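 CellTiter-Glo luminescence after 48 h compound exposure at 37 degrees C of IDH1-knockdown HT-1080 cells in 5% FBS RPMI. %Activity scaled between DMSO wells and cell-free media wells, with curves fitted and assigned curve classes.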
# DT40 TDP1 no CPT: qHTS for Inhibitors of human tyrosyl-DNA phosphodiesterase 1 (TDP1): qHTS in cells in absence of CPT; DT40 Tdp1-/- hTDP1 cells, no CPT, ATP luminescence, 48 h; Potency, µM (highest dose often 46.2 µM), inactives show top-dose activity change, negative = growth inhibition, usual class: inhibitors; hit rate 15% among 420,000; note: potency is the fitted concentration of half-maximal effect; nearly all actives have a fitted effect of over 55% in size
#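 Growth of hTDP1-complemented DT40 Tdp1-knockout cells is measured by ATP luminescence after at least 48 hr compound exposure at 37 °C, with DMSO substituting for the 20 nM CPT used in the parallel screen.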
# HT1080NT lethal: kills 2HG-producing HT-1080-NT fibrosarcoma cells; HT-1080-NT fibrosarcoma viability, CellTiter-Glo ATP luminescence, 48 h; AID 686970; hit rate 1.6% among 360,000; Potency, µM (series often up to 46.1 µM), without a hit: at the top dose activity, negative = less viability, usual class: cytotoxic;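 note: NT is the 2HG producing partner of a matched IDH1 knockdown line; potency is the fitted concentration of half-maximal effect; 0% = DMSO-treated cells and -100% = media-only wells without cells; nearly all actives have a fitted effect of over 55% in size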
#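 Read-out is CellTiter-Glo luminescence after 10 minutes at room temperature, following 48 hours' compound treatment of HT-1080-NT cells (750 cells/well, RPMI, 5% FBS, 37 degrees C).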
# TDP1 cell CPT: growth inhibition of DT40 Tdp1-/-;hTDP1 cells with camptothecin (screen for TDP1 inhibitors); hit rate 12% among 420,000; Potency, µM (titrated, usually from 46.2 µM), without a hit: at the highest dose activity change, negative = growth inhibition, actives largely listed as inhibitors; chicken DT40 Tdp1-/-;hTDP1 cells + 20 nM CPT, ATP luminescence, 48 h; note: potency is the fitted concentration of half-maximal effect; nearly all actives have a fitted effect of over 55% in size
#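 Chicken DT40 Tdp1-/- cells stably complemented with human TDP1 were seeded at 400 cells/well in medium containing 20 nM camptothecin, exposed to pin-transferred compounds, and grown at 37 °C for at least 48 hr. Viability was read as ATP luminescence.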
# The depositor's hits bear a star; ? = inconclusive; · = no result given; ! = not confirmed by another sample; [ ] = another dose, or the depositor's remark. Unless noted, calls come from the whole dose curve; as a rule, active = well fitted curve in the direction sought with a large enough effect; inconclusive = small, poorly fitted or top-dose-only effect, or another doubt; inactive = no such curve, though single readings can be large; an effect the other way counts as inactive or inconclusive. Unless noted, % is set by controls: 0 for no effect and ±100 for the full control effect.
SMILES,uPA generation,IL-1B inflam inh,HT1080 IDH1KD tx,DT40 TDP1 no CPT,HT1080NT lethal,TDP1 cell CPT
CCOc1ccc(S(=O)(=O)N2CN3CCN(C3)C2)cc1,-0.5%,17.7,9.7%,?,9.7%,?
CCN(CC(=O)Nc1ccc2c(c1)OCCO2)C(=O)CSCC(=O)Nc1ccc(C)cc1,-9.4%,13.4,-8.6%,-12.0%,-6.8%,2.6%
COc1cccc(OC)c1OCCNCC1COc2ccccc2O1 (stereo not drawn),3.6%,-9.0,?,?,-8.8%,14.6µM*!
O=C(c1ccncc1)N1CCN(S(=O)(=O)c2ccc(F)cc2)CC1,10.8%,3.3,11.6%,26.8%,?,-1.3%
O=C(CCCCCNC(=O)c1ccccc1Br)N=Nc1c(O)[nH]c2ccccc12,-20.4%,4.6,7.7%,?,10.6%,20.6µM*
COc1ccccc1CNC(=O)c1ccc(CSc2nc3ccncc3n2Cc2cccc(F)c2)cc1,·,·,·,18.4µM*,·,?
COC(=O)[C@@]12C[C@@H](CC(=O)N3CCSCC3)C(=O)N(CCc3ccc(OC)c(OC)c3)C1=CCC(C)(C)C2,·,?,0.6%,?,2.1%,?
Cn1cnc(S(=O)(=O)N2CCCCC2c2cc(C(=O)NCc3ccc(F)cc3)no2)c1 (stereo not drawn),·,-2.6,15.9%,-6.9%,16.1%,-14.3%
Cc1ccc(NC(=O)Cn2nc(C)c3nn(-c4ccc(Cl)cc4)c(C)c3c2=O)cc1C,·,·,·,14.6µM*,·,?
C[C@H](CO)N1C[C@H](C)[C@@H](CN(C)S(=O)(=O)c2ccc(F)cc2)Oc2c(NS(=O)(=O)c3ccc(F)cc3)cccc2C1=O,1.9%,-22.7,-3.5%,-28.7%,-0.2%,?
COC(=O)N1CCC[C@@]2(CCN(Cc3cc(C(F)(F)F)cc(C(F)(F)F)c3)C2)C1,·,·,·,0.7%,·,10.0%
Cn1cc(C=O)c2cc(F)ccc21,-3.8%,16.2,1.6%,0.0%,-1.1%,-1.3%
O=c1c(S(=O)(=O)c2ccccc2)cn(Cc2cccc(F)c2)c2cc(N3CCOCC3)c(F)cc12,·,·,·,23.1µM*,·,?
NNC(=O)c1oc2ccccc2c1-n1cccc1,-8.3%,71.1,4.11µM*,?,4.61µM*,0.9%
CCN(CC)S(=O)(=O)c1ccc(Nc2nc3ccccc3n3nnnc23)cc1,-2.2%,2.9,-19.2%,16.4µM*,-18.5%,23.1µM*
CCOC(=O)CSc1nc2sc3c(c2c(=O)n1Cc1ccccc1)CCC(C(C)(C)C)C3 (stereo not drawn),·,·,·,5.1%,·,-10.0%
COC(=O)C1CCN(Cc2ccc3c(c2)CN(C(=O)c2cc4cc(F)ccc4[nH]2)CCO3)CC1,·,·,·,14.6µM*,·,-10.5%[9.04 µM]
CC(C)c1ccc(CC(=O)N2CCC2(C)C(=O)NS(=O)(=O)c2cccc(C#N)c2)cc1 (stereo not drawn),·,17.2,1.7%,-1.5%,6.6%,0.4%
O=C1c2ccccc2-n2c1nc1ccccc1c2=O,?,-4.8,-8.8%,1.3µM*,-3.3%,1.3µM*
COCCCn1c(SCC(=O)N2CCOCC2)nc2cc(Cl)ccc2c1=O,-24.9%,-25.6,4.4%,4.6%,0.4%,-2.1%
Nc1cc(N2CCCC2)c(Cl)cc1[N+](=O)[O-],3.6%,-22.8,-0.6%,?,-8.8%,-12.9%
C/C(=N\NC(=O)c1ccco1)c1cc2ccccc2o1,-15.4%,-7.6,21.5%,?,23.4%,7.8%
CN(C(=O)C1CCN(S(=O)(=O)c2cccs2)CC1)c1ccccc1,-0.1%,6.1,4.7%,16.4µM*,-3.0%,?
CN(c1cccc(NC(=O)COc2ccc(Cl)cc2Cl)c1)S(C)(=O)=O,-0.4%,?,?,?,-17.7%,20.6µM*
CC(C)n1nc(C(=O)Nc2cccc(S(=O)(=O)N3CCOCC3)c2)c2ccccc2c1=O,13.6%,2.4,-9.2%,?,-2.1%[9.24 µM],20.6µM*
SMILES,uPA generation,IL-1B inflam inh,HT1080 IDH1KD tx,DT40 TDP1 no CPT,HT1080NT lethal,TDP1 cell CPT
COc1ccc(S(=O)(=O)c2cn(C)c3ccc(C)cc3c2=O)cc1,·,·,·,-29.0%,·,-14.1%
Cc1ccc(-c2cc3cccc[n+]3cc2-c2ccc(C)cc2)cc1,10µM*,-88.4*,?,1.16µM*,?,0.651µM*
COC(=O)CN1C(=O)C(C)(C)c2cc(S(=O)(=O)Nc3ccc(Br)cc3F)ccc21,·,·,·,-9.7%,·,-6.1%
CC1CCN(S(=O)(=O)c2ccc(Oc3ccc([N+](=O)[O-])cc3)cc2)CC1,·,?,4.8%,16.4µM*,?,16.4µM*
Nc1nc(SCC(=O)Nc2ccc(Cl)cc2)[nH]c(=O)c1-c1ccccc1,-1.6%,1.8,-17.7%,-10.2%,-21.1%,-1.0%
CC(C(=O)Nc1ccc([N+](=O)[O-])cc1)N1CCN(C/C=C/c2ccccc2)CC1 (stereo not drawn),-5.6%,-77.2*,-13.5%,?,-4.9%,?
O=C(CN1CCCC1)N1c2ccccc2Sc2ccc(Cl)cc21,-6.9%,-20.1,1.5%,?,-21.4%,9.7%
OC(c1ccccc1)c1ncc(-c2cccc(F)c2)[nH]1 (stereo not drawn),·,15.3,13.0%,-15.2%,-10.2%,-4.5%
C[C@H](CO)N1C[C@H](C)[C@@H](CN(C)C(=O)Nc2cccc(F)c2)Oc2ncc(Br)cc2C1=O,·,29.5,-7.0%,-14.7%,-0.9%,-11.7%
COc1cc(C(=O)NN=Cc2ccc(N(C)C)cc2)cc(OC)c1OC,·,0.0,2.91µM*,0.92µM*,3.66µM*,0.92µM*
Cc1nc(-c2cccc(NC(=O)c3ccc(-n4cccn4)cc3)c2)cs1,10.0%,-51.5*,-6.8%,10.3µM*,4.3%[9.24 µM],14.6µM*
COc1ccc(OC)c(-c2cc(C(=O)Nc3ccc(F)cc3F)no2)c1,-3.4%,26.2,3.3%,24.1%,21.8%,-3.8%
Cc1nc2ccc(NC(=O)c3ccco3)cc2nc1C,12.1%,1.2,-1.1%,-11.6%,1.9%,-4.8%

# Screening results deposited in PubChem by National Center for Advancing Translational Sciences (NCATS).
